The campaign covered roughly 2,300 compounds. About 1,200 (52%) were called active. Another 34% or so got no clear call; they are omitted. The set was probably picked from earlier hits. Some of the results follow. Values without a mark were called inactive. Calls follow the shape of the dose curve; as a rule, active = well fitted inhibition curve with a large enough effect; inconclusive = small, poorly fitted or top-dose-only effect, or effect the other way; inactive = no such curve, though single readings can be large or run the other way.
% is scaled to controls: 0 for no effect and ±100 for the full control effect; potency is read from the fitted curve at half-maximal effect.

A short description of the experiment: Confirmation screen for delayed death inhibitors of the malarial parasite plastid, 48 hour incubation. Also: nearly all actives have a fitted effect of over 65% in size. The following applies: P. falciparum-infected erythrocytes, luciferase growth; series mostly up to 28.7 µM; activity change, negative = inhibition: at the top concentration. In outline: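 Single-generation (48 h, 37 C) exposure of integrated firefly luciferase-reporter P. falciparum in red cells, 0.1% parasitemia at 2% hematocrit, Albumax-supplemented RPMI. Falling luciferase signal marks parasite growth inhibition.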
Take `CN1CCN(C(=O)CCN2C(=O)/C(=C\c3ccc(Cl)cc3)SC2=S)CC1`: the “activity change, negative = inhibition” value was -20.3%.
For `COc1ccc(-c2cc(-c3ccccc3)nc(SCC(=O)Nc3nccs3)c2C#N)cc1`, the Potency is 2.24 µM (active).
On the same count and under the same terms, under `Cc1ccc(-c2nnc(SCC(=O)N/N=C/c3cccs3)n2-c2ccc(C)cc2)cc1` stands 11.2 µM (active); under `CCCC(=O)N1CCN(c2ccc(NC(=O)c3ccc([N+](=O)[O-])o3)cc2)CC1`, 7.08 µM (active).
Consider `O=C(N/N=C(\CC(=O)c1cccs1)C(F)(F)F)c1ccncc1`, for which the “activity change, negative = inhibition” value is -11.5%.
For `Cc1ccccc1-n1nc2c(c1NC(=O)C1CCCC1)CS(=O)(=O)C2`, the “activity change, negative = inhibition” value was -20.1%.
In the case of `Cc1cc(C)c2[nH]c(C(=O)N3CCC(n4nccc4NC(=O)C4CC4)CC3)c(C)c2c1`, the Potency is 12.6 µM (active).
On the same count and under the same terms, with `O=C(CCl)Nc1cccc(Oc2cnccn2)c1` the figure was 4.47 µM (active).
`Cc1nnnn1/C(=C\c1ccccc1)C(=O)OCC(=O)N1CC2(C)CC1CC(C)(C)C2` (stereo not given): the Potency was 12.6 µM (active).
As to `O=C(Nc1ccccc1)c1cccc(S(=O)(=O)NCc2ccco2)c1`, the “activity change, negative = inhibition” value is -16.7%.
Take `COc1ccc2nc3cc(Cl)ccc3c(Nc3cc(C(C)C)c(O)cc3C)c2c1`: the Potency was 0.0224 µM (active).
`Cc1cc(Sc2nnc(N)s2)c2ccccc2n1`: the Potency is 10 µM (active).
In the case of `O=S(=O)(c1ccc(OCC(O)CN2CCN(c3ccc(F)cc3)CC2)cc1)N1CCOCC1` (stereo not given), the Potency was 11.2 µM (active).
`COc1ccc(C(=O)NCC(=O)N/N=C/c2ccc([N+](=O)[O-])s2)cc1OC`: the Potency was 11.2 µM (active).
As for `CCOc1ccc(S(=O)(=O)N2CCOCC2)cc1NC(=O)CN1C(=O)NC(CC)(c2ccccc2)C1=O` (stereo not given), the Potency was 12.6 µM (active).
Regarding `CCOC(=O)N1CCN(C(=O)c2ccc3c(c2)N(Cc2cc(C)ccc2C)C(=O)c2ccccc2S3=O)CC1` (stereo not given), the Potency is 4.47 µM (active).
The same measure, in the same setting: with `Cn1c(Cc2cccc3ccccc23)nnc1SCc1ccc([N+](=O)[O-])cc1` the figure was 14.1 µM (active).
As for `Cc1ccc(Cl)cc1N1CCN(Cc2nc3c(c(=O)[nH]c(=O)n3C)n2CCc2ccccc2)CC1`, the Potency was 7.08 µM (active).
Turning to `S=c1[nH]nc(COc2ccccc2)n1/N=C/C(Cl)=C/c1ccccc1`, the Potency was 14.1 µM (active).
Take `COc1ccc(/C=N/NC(=O)c2cc(-c3ccccc3)nc3ccccc23)cc1O`: the “activity change, negative = inhibition” value was -17.6%.
In the case of `Cc1ccc2[nH]c3c(c2c1)CCCC3NC(=O)CCl` (stereo not given), the Potency was 4.47 µM (active).
Consider `CC1CCN(C(=O)C2CCCN(c3ncnc4c3nc3n4CCCCC3)C2)CC1` (stereo not given), for which the Potency is 14.1 µM (active).
The same measure, in the same setting: with `Fc1ccc2cnc(-c3ccccc3)c(-c3ccc(C(F)(F)F)cc3)c2c1` the figure was 15.8 µM (active); with `CCCN1CCc2c(sc3nc(SCC)n(-c4ccc(OC)cc4)c(=O)c23)C1`, 1.26 µM (active).
For `S=c1[nH]nc(-c2cc(-c3ccccc3)n[nH]2)n1/N=C/C(Br)=C/c1ccccc1`, the Potency is 6.31 µM (active).
On to `CCOc1ccc(-c2cc(C(=O)O)c3ccccc3n2)c(OCC)c1`, for which the “activity change, negative = inhibition” value was -18.3%.
Turning to `CCCC(=O)NC(c1ccccc1)c1c(O)ccc2ccccc12` (stereo not given), the Potency was 7.08 µM (active).
Regarding `O=S1(=O)C=C(Sc2nnc(-c3ccccc3)o2)c2ccccc21`, the Potency was 12.6 µM (active).
On the same count and under the same terms, under `O=C(CCl)NCc1c(Cl)cccc1-n1cccc1` stands 12.6 µM (active).
As to `Cc1ccc(C(=O)NCCn2ccc3ccccc32)cc1[N+](=O)[O-]`, the “activity change, negative = inhibition” value was 20.4%.
On to `O=C(COc1ccccc1)N1c2ccccc2Sc2ccccc21`, for which the Potency is 14.1 µM (active).
Same read-out and setting: with `C=CCN(c1ccccc1)S(=O)(=O)c1cccc(C(=O)N2CC(C)CC(C)C2)c1` (stereo not given) the figure was 14.1 µM (active); with `C/C(=N\NC(=O)c1ccc(Cl)c(Cl)c1)c1ccc(Br)s1`, 3.55 µM (active).
As for `C[C@@H]1[C@H](O)C[C@@]23COC(=O)C2=CCCC3[C@@]1(C)CCC1COC(=O)C1` (stereo not given in full), the “activity change, negative = inhibition” value was -24.3%.
On to `CCN(CC(=O)Nc1c(F)cccc1F)C(=O)c1ccc(S(=O)(=O)NCc2ccco2)cc1`, for which the “activity change, negative = inhibition” value was -12.2%.
Regarding `CC(=O)OC[C@H]1O[C@@H](n2ncc(=O)[nH]c2=O)[C@H](OC(C)=O)[C@@H]1OC(C)=O`, the “activity change, negative = inhibition” value is -3.23%.
For the compound `CC(C)NC(=O)c1onc(CSc2cccc(F)c2)c1C(=O)O`, the “activity change, negative = inhibition” value was -9.89%.
As for `COC(=O)c1c(-n2c(C)cc(C=O)c2C)sc2c1CCCC2`, the Potency is 14.1 µM (active).
`COc1ccccc1NC(=O)c1ccc2nc(-c3ccccc3)c(-c3ccccc3)nc2c1`: the “activity change, negative = inhibition” value is 1.49%.
As to `COc1ccc(-n2c(C)cc(C(=O)Cn3c(NCCO)nc4ccccc43)c2C)cc1`, the Potency was 12.6 µM (active).
On the same count and under the same terms, under `O=C(NC12CC3CC(CC(C3)C1)C2)c1ccc([N+](=O)[O-])o1` stands 6.31 µM (active); under `N=c1c2c(n(Cc3ccc(Cl)c(Cl)c3)c3c1CCC3)CCCC2`, 0.355 µM (active).
The same measure, in the same setting: with `CC(C)N(C(=O)CSc1nnc(-c2ccc3c(c2)OCO3)n1C)C(C)C` the figure was 11.2 µM (active).
For the compound `COc1cc(/C=C/C(=O)c2ccc(O)cc2)ccc1OCC#N`, the Potency was 12.6 µM (active).
For `Cc1nnsc1C(=O)Nc1ccccc1`, the “activity change, negative = inhibition” value was 14.9%.
Consider `COC(=O)C(=Cc1ccccc1[N+](=O)[O-])C(=O)OC`, for which the Potency is 4.47 µM (active).
For `O=C(NNc1nc(-c2ccccc2)cs1)c1ccco1`, the Potency is 2.24 µM (active).
Consider `COc1ccc(NC(=O)CCCn2nc(C)c3c(C)n(-c4ccccc4)nc3c2=O)cc1`, for which the Potency is 11.2 µM (active).
Consider `Cn1nnnc1Sc1ncnc2scc(-c3cccc(F)c3)c12`, for which the Potency is 12.6 µM (active).
With `Cc1ccc(N(Cc2ccco2)C(=O)c2ccc(N3CCCCC3)c([N+](=O)[O-])c2)cc1`, the Potency is 11.2 µM (active).
With `C/C(=N\NC(=S)NCC(C)(C)C)c1cc(F)cc(F)c1O`, the Potency was 11.2 µM (active).
Still for that read-out and setting: with `CCCN(CCC)S(=O)(=O)c1ccc(C(=O)NCc2ccco2)cc1` the figure was 12.6 µM (active).
As for `O=C(NNc1c2ccccc2nc2ccccc12)C(O)c1ccccc1` (stereo not given), the Potency is 12.6 µM (active).
Regarding `Cc1c(C(c2ccc(Br)cc2)c2c(C)n(C)n(-c3ccccc3)c2=O)c(=O)n(-c2ccccc2)n1C`, the Potency was 12.6 µM (active).
As for `O=C(CCCN1C(=O)/C(=C\c2ccco2)SC1=S)Nc1ccc2ccccc2c1`, the “activity change, negative = inhibition” value is -5.51%.
With `Cc1c(C#N)c(NC(=O)CCl)n(Cc2ccccc2)c1C`, the Potency is 7.08 µM (active).
With `CSC1=NC(C)(C)C=C(/C=C/c2c(Cl)cccc2Cl)N1`, the Potency is 10 µM (active).
`COc1ccccc1-c1coc2cc(OC(=O)N3CCOCC3)ccc2c1=O`: the “activity change, negative = inhibition” value was 7.66%.
As to `COc1ccc2c(c1OC)C(=O)OC2Nc1nc(-c2ccccc2)cs1` (stereo not given), the Potency was 10 µM (active).
On to `CCC(=O)c1ccc(OCC(O)CNC(C)c2ccccc2)cc1` (stereo not given), for which the Potency is 11.2 µM (active).
Regarding `Cc1cc(C)c(NC(=O)c2cccc3c2C(=O)N(C2CCCCC2)C3)c(C)c1`, the Potency is 10 µM (active).
On to `O=S(=O)(c1ccc(OCc2ccc(Br)cc2)cc1)N1CCOCC1`, for which the Potency is 11.2 µM (active).
Still for that read-out and setting: under `CC(C)C[C@H](NC(=O)c1nc[nH]c1C(=O)N1CCN(C(=O)OC(C)(C)C)CC1)C(=O)OC(C)(C)C` stands 11.2 µM (active).
Take `COc1cc(/C=C(/C(=O)c2cccs2)c2nc3ccccc3[nH]2)ccc1O`: the Potency was 8.91 µM (active).
In the case of `CCCCN(C)C(=O)C1CCC(CNS(=O)(=O)c2ccc3c(c2)CC(C)N3C(=O)C2CC2)CC1` (stereo not given), the Potency was 12.6 µM (active).
Same read-out and setting: under `O=C(C[n+]1ccccc1)Nc1ccc(Cl)c([N+](=O)[O-])c1` stands 12.6 µM (active).
Turning to `Cc1c(Cl)cccc1NC(CC(=O)c1ccccc1)C(=O)O` (stereo not given), the “activity change, negative = inhibition” value is -3.76%.
Regarding `O=C(COC(=O)c1c2c(nc3ccccc13)CCN(Cc1ccccc1)C2)Nc1c(F)cccc1F`, the Potency is 6.31 µM (active).
Regarding `Nc1[nH]nc2nc(NCc3ccccc3)c3c(c12)CCN(Cc1ccccc1)C3`, the Potency was 15.8 µM (active).
For the compound `O=C1Nc2ccccc2/C1=C/C(=O)c1cccs1`, the “activity change, negative = inhibition” value was -23.8%.
Turning to `CN(C)c1cc[n+](Cc2c(Cl)cccc2Cl)cc1`, the Potency was 2.24 µM (active).
On to `O=[N+]([O-])c1cncc([N+](=O)[O-])c1Nc1cccc(O)c1`, for which the Potency was 12.6 µM (active).
Consider `O=c1oc2ccccc2c(O)c1CN1CCCCC1`, for which the “activity change, negative = inhibition” value is 18.3%.
Still for that read-out and setting: under `O=C(OCC(=O)N1CCN(c2ccccc2)CC1)c1cc(Cl)ccc1[N+](=O)[O-]` stands 3.6%.
On to `O=S(=O)(c1ccc(F)cc1)N1CCN(c2nc(-c3ccc(F)cc3)cs2)CC1`, for which the Potency was 14.1 µM (active).
Turning to `COC(=O)c1ccccc1SC1CC(=O)N(c2ccccc2)C1=O` (stereo not given), the “activity change, negative = inhibition” value is -4.09%.
Consider `Cc1ccc2c(CN(C)Cc3cccc(Cl)c3)cc(=O)oc2c1C`, for which the “activity change, negative = inhibition” value was -20.7%.
`Cc1ccc(Cc2cnc(N3C(=N)SC(C)C3=O)s2)cc1` (stereo not given): the “activity change, negative = inhibition” value was -30%.
On to `COc1cccc(C(=O)NNc2c3ccccc3nc3ccccc23)c1`, for which the Potency was 10 µM (active).
In the case of `O=[N+]([O-])c1cccc(-c2c[n+]3c(n2-c2ccccc2)SCC3)c1`, the Potency was 2.51 µM (active).
In the case of `O=C(Cc1cn2ccsc2n1)Nc1nc2c(s1)CCCC2`, the “activity change, negative = inhibition” value is -7.92%.
Turning to `COc1ccc(CCn2c(C(C)C)nc3c(c(=O)c4ccccc4n3C)c2=O)cc1`, the Potency is 11.2 µM (active).
With `COc1cc([N+](=O)[O-])c(OC)cc1SCc1n[nH]c(=S)n1-c1ccc(F)cc1`, the Potency was 14.1 µM (active).
Same read-out and setting: under `CN(C)S(=O)(=O)c1cccc(NC(=S)N/N=C/c2cc(Br)ccc2O)c1` stands 3.55 µM (active).
As for `O=C(Nc1ccc(N2CCCCC2)c(Cl)c1)c1cccnc1`, the Potency is 11.2 µM (active).
For `Cc1onc(-c2c(Cl)cccc2Cl)c1C(=O)N=C(N)N1CC(C)OC(C)C1` (stereo not given), the Potency is 11.2 µM (active).
Consider `O=C(c1ccc(Cl)cc1)C(Cn1cncn1)C(Sc1ccccc1)c1ccccc1` (stereo not given), for which the Potency is 14.1 µM (active).
Take `Cc1[nH]c(C)c(S(=O)(=O)N2CCN(c3cccc(C(F)(F)F)c3)CC2)c1C(=O)N1CCCCC1`: the “activity change, negative = inhibition” value is -17.5%.
Take `N#Cc1cccc(NC(=O)Cn2c3[n+](c4ccc(C(F)(F)F)cc42)CCCCC3)c1`: the Potency was 4.47 µM (active).
In the case of `CCN(CC(=O)Nc1ccc(S(=O)(=O)N2CCOCC2)cc1)Cc1ccccc1`, the Potency was 12.6 µM (active).

These data come from PubChem BioAssay AID504850 (National Center for Advancing Translational Sciences (NCATS), 2011).
